# From PubChem BioAssay
# TROY signal inh – inhibitors of TROY-dependent NF-kB signaling; 360,000 tested, 0.98% active; inhibition, % at 10 µM; Q293 LMP1-TROYcd NF-kB luciferase reporter, 4 h;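 active = compounds whose plate-normalised and pattern-corrected inhibition of the luciferase reporter signal at the single screening dose is 50% or more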
# LMP1 NFkB inh – Epstein-Barr LMP1 NF-kappaB reporter inhibition | LMP1-induced NF-kappaB luciferase reporter cells, luminescence | inhibition, % at 12.5 µM | 350,000 tested, 0.69% active | AID 504558; in the data active = inhibition above about 41%; inconclusive = no clear call, values can overlap the other calls;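 also: 0% = neutral control wells and 100% = reference inhibitor control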
# HSF1 inh – HSF1 inhibition; NIH3T3-HGL HSE-luciferase, MG132-induced, luminescence 8 h; active compounds read low; activity change, negative = inhibition, % at 7.5 µM (by protocol); 300,000 tested, 0.77% active;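 active = more than half of replicate wells show activity change below -50%, luminescence cut by over half; inconclusive = some wells, but at most half, below -50%; inactive = no replicate well below -50%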;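 also: luciferase reports HSF-1 transcriptional activity via heat shock element; 0% = median of DMSO wells and -100% = zero luminescence signal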
# HSF-1 act – increases HSF-1 driven luciferase reporter signal; NIH3T3-HGL HSF-1 luciferase reporter, MG132, 8 h; 100% = twice DMSO control signal; activation, % at 9 µM; 300,000 tested, 1.7% active;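 active = mean replicate activation of at least 50% with a set share of replicates each reaching 50%; inconclusive = only one of those two conditions met; inactive = mean below 50% and too few replicates reaching it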;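 also: 0% = median of the neutral control wells and 100% = twice that signal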
# TWEAK-Fn14 inh – TWEAK-Fn14 signaling inhibition; 360,000 tested, 2% active; inhibition, % at 10 µM; TWEAK-stimulated Fn14 reporter cells, luciferase luminescence, 8 h; AID 1159606; in the data active = inhibition above about 50%
# HSP90 refold inh – inhibitors of HSP90 luciferase refolding in rabbit reticulocyte lysate. 290,000 tested, 0.91% active. luciferase refolding luminescence, 3 h. inhibition, % at 5.6 µM;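 active = inhibition above the screen-wide mean plus 3 SD, computed separately per campaign, cut at about 16% in these data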;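 also: 0% = DMSO wells and 100% = 60 µM geldanamycin wells; inhibitors lower the luminescence because luciferase stays unfolded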
# * hit, by the source's call; ? = inconclusive; · = no result given. This is a sample that favours compounds with a hit; in the whole collection about 4.7% have one here.
SMILES,TROY signal inh,LMP1 NFkB inh,HSF1 inh,HSF-1 act,TWEAK-Fn14 inh,HSP90 refold inh
COc1ccc(-c2nc(CNS(=O)(=O)c3ccc(OC)c(OC)c3)cs2)cc1,-8,5,-63*,-70,22,1
N#CCCN(Cc1ccccc1)C(C(=O)NC1CCCCC1)c1cc2ccccc2o1 (stereo not given),34,·,·,·,34,·
COC(=O)COc1ccc(S(=O)(=O)Nc2ccc3c(c2)OCCO3)cc1Cl,31,6,6,21,3,0
O=C(Nc1ccc(OC(F)F)c(Cl)c1)c1ccccn1,-45,-26,24,70*,-17,4
CCn1c(SCc2ccccc2Cl)nc2ccccc21,-52,1,33,42,-24,-1
O=C(NCC1CCCO1)c1nn2c(C(F)(F)F)cc(-c3ccco3)nc2c1Cl (stereo not given),-29,4,-2,-9,1,-8
COc1cccc(NC(=O)Nc2nnc(CC(=O)Nc3ccccc3)s2)c1,30,4,-6,9,51*,-6
O=C(CSc1c2c(nc3cc(Cl)ccc13)CCCC2)NCCN1CCOCC1,10,0,43,65*,0,6
CCc1ccc2[nH]c(=O)c(C(c3nnnn3CCOC)N3CCN(c4ccccc4F)CC3)cc2c1 (stereo not given),53*,-8,-29,-34,50,2
CN(C)C(=S)SCC(=O)Nc1ccc(Cl)cc1Cl,-33,-24,28,61*,-36,1
CC1(C(=O)NS(=O)(=O)c2ccc(F)cc2F)CCN1C(=O)C/C=C/c1ccccc1 (stereo not given),-15,·,·,·,6,·
NC(=O)c1cccc(-c2coc3c(C(=O)NCc4ccccc4)cccc23)c1,2,·,·,·,3,·
O=c1[nH]nnc2c1cnn2-c1ccccc1,-21,9,·,·,22,·
CN(C)c1ccc(NS(=O)(=O)c2ccc(-c3csnn3)cc2)cc1,18,·,-35,-33,-4,-2
COc1ccc(C2CC(c3ccc4ccccc4c3)=NN2C(=O)COC(=O)C2CCC(=O)N2)cc1 (stereo not given),-20,-40,5,?,3,-2
COC(=O)Nc1nc2c(s1)CCCC2,-43,-11,-5,18,-8,4
Cc1c(OC(C)C(=O)O)ccc2c3c(c(=O)oc12)CCCC3 (stereo not given),-6,-4,-5,10,56*,4
O=C1c2ccccc2-c2nnc(-c3ccc(O)cc3)cc21,-19,-1,13,11,9,11
COc1cccc(/C=N/NC(=O)c2ccc(-c3ccccc3)cc2)c1O,5,57*,9,9,-25,-1
CCC(CC)COC(=O)C1=C(C)NC(=O)NC1c1ccccc1Br (stereo not given),8,3,-1,4,81*,-1
COc1ccc(-c2c(Sc3ccccc3)c3cc(-c4ccc5c(c4)OCO5)ccc3n2C)cc1,-16,·,·,·,1,·
O=[N+]([O-])c1ccccc1S(=O)NCc1c(Cl)cccc1Cl (stereo not given),55*,·,·,·,8,·
CC(Nc1ccc2c(c1)OCCO2)C(=O)Nc1ccc2c(c1)OCO2 (stereo not given),50*,37,·,·,59*,-5
CCc1nc2c(OCCc3cccc(OC)c3)cccn2c1N(C=O)Cc1ccccc1,-5,·,·,·,-4,·
CCOC(=O)c1csc(-c2ccc(COC(=O)c3ccccc3)o2)n1,-54,·,·,·,-13,·
SMILES,TROY signal inh,LMP1 NFkB inh,HSF1 inh,HSF-1 act,TWEAK-Fn14 inh,HSP90 refold inh
COCCN(C(=O)c1csnn1)C(C(=O)NC1CCCC1)c1ccccc1F (stereo not given),17,-4,4,20,66*,1
O=C(O)c1cocc1C(=O)O,3,-1,·,·,-14,·
CCNc1nc(NCC)n2c(SCC(=O)Nc3ccc(C(F)(F)F)cc3[N+](=O)[O-])nnc2n1,-1,1,31,70*,-5,-3
O=C(COc1ccc(Br)cc1Br)NC(=S)N1CCCc2ccccc21,43,-4,2,10,64*,2
O=C(O)CSc1cc(NS(=O)(=O)c2ccc(Cl)cc2)c2ccccc2c1O,46,9,3,16,94*,14
CCCCNC(=O)C1(C)CCN1C(=O)c1cc(F)ccc1C (stereo not given),5,·,·,·,21,·
COc1ccc2c(c1)c(CC(=O)NCc1cc([N+](=O)[O-])ccc1O)c(C)n2C(=O)c1ccc(Cl)cc1,62*,-1,11,5,43,3
COc1ccc(-c2cnc(C(O)c3ccc(-c4ccccc4)cc3)[nH]2)cc1 (stereo not given),4,·,·,·,-32,·
CCOC(=O)c1ccc(S(=O)(=O)N2CCC(C(=O)NCC3COc4ccccc4O3)CC2)cc1 (stereo not given),-2,9,·,·,15,·
Cc1cccc(CC(=O)Nc2cccnc2)c1,-4,-6,-9,12,103*,-1
Cn1c(=O)c2c(nc(Oc3cccc(O)c3)n2C)n(C)c1=O,10,0,-77*,-80,20,-1
CCSc1nnc(NC(=O)C(Cc2ccccc2)n2cccc2)s1 (stereo not given),3,-15,-75*,-79,0,-2
COC(=O)c1sc(NC(=O)COc2ccccc2C)nc1C,-60,-7,11,57*,-38,3
O=C(O)c1cccc(COc2ccc(CO)cc2Cl)c1,-26,91*,-91*,-93,71*,·
O=C(/C=C\c1ccc(-c2ccccc2)o1)c1ccccc1,-51,-14,-19,-28,35,-3
CCN(C[C@H]1N[C@@](CC)(C(=O)OC)[C@H]2C(=O)N(Cc3ccccc3)C(=O)[C@@H]12)C(=O)c1ccc(C(C)(C)C)cc1,16,-1,·,·,29,·
CCOc1ccc(NS(=O)(=O)c2cccs2)cc1S(=O)(=O)N1CCCC1,-4,-4,·,·,8,·
COc1ccc(C=O)cc1CN1CCCN(Cc2ccc(Cl)cc2)S1(=O)=O,18,8,-80*,-84,8,-5
CCCNC(=O)C1(C)CCN1C(=O)c1ccc(C(C)(C)C)cc1 (stereo not given),-16,·,·,·,10,·
O=c1cccc2c1c1cc[nH]c3ccc(=O)n2c31,41,16,-9,-19,54*,·
Cc1nc([N+](=O)[O-])c(Br)n1CC(=O)c1ccc2ccccc2c1,23,-31,118,159*,14,17*
c1ccc(-c2cc(-c3cc(-c4ccccc4)on3)no2)cc1,-54,-45,·,·,-17,·
CC(=O)c1c(C)[nH]c(C(=O)OCC(=O)Nc2ccc(Cl)cc2[N+](=O)[O-])c1C,44,23,-6,-4,64*,1
COCCN(CC(=O)Nc1cccc(C)c1C)C(=O)/C=C/c1ccc2c(c1)OCCO2,1,-8,·,·,8,·
O=C(/C=C/c1ccc(Cl)c(Cl)c1)NC1=NCCS1,-30,-35,25,54*,-40,0
COc1ccc2c(c1)C1=NN(/C(C)=C/C(C)=O)C(c3ccc(F)cc3)C1CC2 (stereo not given),-40,-22,23,53*,4,1
